Screen size: about 48,000 compounds; about 13,000 (27%) showed an effect of 50% or more. The list shows a part of the results.
These compounds were tested on Wolbachia pipientis (assay: Anti-Wolbachia Cell-Based Screen). Conditions: 5 µM.
Type: functional
Parameters: scale not given: in the data most compounds retested in dose-response had high values

Structure (SMILES) | Percent Effect [%]
Cc1cccc(C2CCCCCN2Cc2cn(C)nc2C)c1 (configuration not stated) | 99.27
CC(C)NC(=O)COc1nc(C(C)C)no1 | -19.75
CCS(=O)(=O)N1CCC(c2cc3n(n2)[C@@H](C(F)(F)F)C[C@@H](C)N3)CC1 | -9.512
N#Cc1ccc(CN2CCN(C(=O)CCn3cncn3)CC2)cc1 | -1.452
O=C(NC[C@H]1C[C@@H]2CN(C(=O)c3ccco3)C[C@@H]2O1)c1ccsc1 | 124.8
Cc1nc(N2CCOCC2)sc1C(=O)NCC(C)(C)N1CCCCC1 | 59.39
O=C(NCc1ccco1)[C@@]12CCO[C@@H]1CCN(C1CCC1)C2.O=C(O)C(F)(F)F | -7.517
CCN(CC)C(=O)[C@@H]1C[C@H](N)CN1c1noc(-c2ccccc2)n1 | 2.719
COCCOc1ncccc1C(=O)N(C)c1nccs1 | -66.02
CN(C)[C@H]1CCN(c2ccnc(C(=O)NCc3ccco3)c2)C1 | -12.58
CSCC[C@H](N)C(=O)NCc1cc2n(n1)CCCN(C(=O)C1CCC1)C2 | 51.59
CC(C)c1nc(C2CCCN(c3nccc(N4CCCC4)n3)C2)no1 (configuration not stated) | -3.198
COc1ccc(-c2cc3cccn(CC(=O)N4CCOCC4)c-3n2)cc1 | 153.8
Cc1cc(N(C)CC2COc3ccccc3O2)nc(C)n1 (configuration not stated) | -50.37
CC(=O)N1CCCC1c1cccc(Cc2ccccc2F)n1 (configuration not stated) | 1.098
Cc1cccc(CN2C[C@@H]3OCCN(CC(=O)N(C)C)[C@@H]3C2)c1.O=C(O)C(F)(F)F | 97.29
CC(C)n1nc(CN2CCCC2=O)c2c1CN(C(=O)c1ccco1)C2 | 113.5
CC(=O)NCC(=O)NCC1(O)CCN(c2cnccn2)C1 (configuration not stated) | 78.54
Cc1ncsc1CN1CCOC(C)(C(N)=O)C1 (configuration not stated) | 122.3
CC(=O)c1ccc(OCC(C)O)cc1O (configuration not stated) | 100.7
O=C(c1ccoc1)N1C[C@H]2CC[C@@]3(N=C(c4ccccc4)NC3=O)[C@H]2C1 | -13.12
Cc1noc(C)c1CS(=O)(=O)CC(=O)NCCc1cccs1 | 0.1957
CCCc1noc(C(C)S(=O)(=O)Cc2nc(C3CC3)no2)n1 (configuration not stated) | -3.55
CCC(CNC(=O)c1cncc(Br)c1)N1CCc2ccccc2C1 (configuration not stated) | 4.86
CCCNC(=O)C(C)Nc1cccc(Oc2ccc(C#N)cn2)c1 (configuration not stated) | -3.4
CCc1nnsc1C(=O)N1CCCN(Cc2ccc(C)cc2)CC1 | 9.546

Structure (SMILES) | Percent Effect [%]
Cc1cc(C)c(S(N)(=O)=O)cc1C(=O)NCC1Cc2ccccc2O1 (configuration not stated) | -3.139
CC(=O)N(C)c1nc(CN2CCCC2Cn2cncn2)cs1 (configuration not stated) | 102
O=C(NCC(O)c1ccc(F)cc1F)c1ccccc1F (configuration not stated) | 15.04
COc1ccc(CNC(Cn2cncn2)c2ccccc2)cc1C (configuration not stated) | -2.513
Fc1cnc(N2CCOC3(CCN(Cc4ccsc4)CC3)C2)nc1.O=C(O)C(F)(F)F.O=C(O)C(F)(F)F | -10.48
COc1cc(CNCc2c(C(C)C)nn(C)c2N(C)C)ccn1 | -8.861
CN(CC1CCOCC1)C(=O)NCCCN1CCCCC1 | -10.18
Cc1cnc(CNc2ccc(C(=O)NCc3ccco3)cc2C)o1 | -1.967
O=S(=O)(C1CC1)N1CCOC2(COCCN(c3ncccn3)C2)C1 (configuration not stated) | -6.11
COCCNC(=O)C1CN(Cc2cccnc2)Cc2ccnn2C1.O=C(O)C(F)(F)F.O=C(O)C(F)(F)F.O=C(O)C(F)(F)F (configuration not stated) | 1.319
Cc1nnc(NCC2(c3ccccc3)CCC2)c(C#N)c1C | 7.557
Cc1cccc(CN2C[C@@H]3CN(C(=O)NC(C)C)C[C@@H]3C2=O)c1 | 0.03785
Cc1cnc(CN(C)C2CCN(CC(=O)N(C)c3nccs3)C2)o1 (configuration not stated) | -8.119
CCn1c(C)nnc1CN(C)C1CCN(CCS(=O)(=O)CC)C1 (configuration not stated) | 144.9
COc1ccc(Cl)cc1-c1cc(NC(=O)CNC(=O)C2CC2)[nH]n1 | -9.759
COCC(C)NCc1ccc2[nH]c(C)c(C)c2c1 (configuration not stated) | 5.235
Cc1ccccc1CN1C[C@@H]2CC[C@H](C1)N(CC1CCC1)C2=O | -3.68
CCOCCOCc1cccc(CNc2cncc(-n3cccn3)n2)c1 | 5.599
Cc1nc(CN2CCCC(NCc3cccc4ccccc34)C2)no1 (configuration not stated) | 107.2
Cn1c(Cn2ccnc2)nnc1C1CCCN(c2ncccn2)C1 (configuration not stated) | 5.27
Cc1cccnc1C(=O)N1CCCC(c2[nH]ncc2S(C)(=O)=O)C1 (configuration not stated) | -6.313
O=C1CC(c2ccccc2)c2snc(C(=O)O)c2N1 (configuration not stated) | -4.128
Cc1ccc(OC[C@@H]2CNC[C@H](C(=O)NCC3CCCO3)C2)cn1 (some centres not stated) | 2.624
CN(c1ncc(S(N)(=O)=O)s1)C1CCc2ccccc21 (configuration not stated) | 0.8223
O=C(NCCC1CCCCO1)c1cc(COc2cncc(Cl)c2)on1 (configuration not stated) | -5.256
N#Cc1cccc(CN2CCC3(CC(C(=O)NCC4CC4)=NO3)C2)c1 (configuration not stated) | -1.937

Structure (SMILES) | Percent Effect [%]
COC(=O)N1CCc2ccccc2C1C(=O)NCc1cccs1 (configuration not stated) | 1.281
CC(C)[C@H](NC(=O)NC1CCS(=O)(=O)C1)C(=O)Nc1cccnc1 (some centres not stated) | 9.774
O=C1NC2(CCN(C(=O)c3ccnnc3)CC2)CC1c1ccccc1 (configuration not stated) | 95.48
O=C(N[C@H]1CN(C2CCOCC2)C[C@@H]1C1CC1)c1ccon1 | -9.557
CSC1(CNC(=O)c2cccc(-n3cccn3)c2)CCOCC1 | 126.6
CCN(CC1CCCO1)C(=O)Nc1cc(C(N)=O)ccc1OC (configuration not stated) | 103.2
O=C(c1ccccc1F)N(CCCO)S(=O)(=O)c1cccs1 | 2.629
CSC(C)(C)CNC(=O)NCCC1CCN(C)CC1 | 0.9558
CC(C)(C)c1noc(CN2CCN(C(=O)c3ccco3)CC2)n1 | -32.87
O=C(c1cccnc1)N1CCN(c2ccnc3ccsc23)CC1 | -5.057
c1cnn(CC2CN(CCCOc3ccc4c(c3)OCO4)CCO2)c1 (configuration not stated) | 1.566
Cc1ccc(C2C3=C(COC3=O)Nc3[nH]nc(C)c32)cc1C (configuration not stated) | 8.246
COc1cccc(CNC(CN2CCN(C)CC2)c2ccccc2)c1 (configuration not stated) | -4.654
COc1c(CNCC(O)COc2ccc3c(c2)OCO3)c(C)nn1C (configuration not stated) | 70.56
CCN(CC)c1ncccc1CNCc1ccc(-c2ccn[nH]2)s1 | 103.4
O=C(Nc1cc(-c2ccccc2)on1)N1CC[C@H](O)C1 | -19.05
CC(C)NC(=O)c1ccc(NC(=O)NC(C)c2ccccn2)cc1 (configuration not stated) | -7.886
O=C(CCc1nc2ccccc2[nH]1)NC1CCOC2(CCOCC2)C1 (configuration not stated) | 103.6
COCC(=O)N1CCC2(COCc3cnc(-c4ccccc4)nc32)C1 (configuration not stated) | -5.335
Cc1nc(CN2CCCC(NCc3ccc(Cl)s3)C2)no1 (configuration not stated) | 105.2
O=C(O)CSc1nnc(-c2ccn[nH]2)n1-c1ccccc1C(F)(F)F | -29.49
Cc1cnc(CNC(=O)NCc2cccnc2N(C)C)s1 | -3.719
CCCN1CCC(N(C)CCC(=O)Nc2ccccc2SC)CC1 | -1.207
Cc1nc(-c2c(-c3ccccc3)ncn2CCCN2CCOCC2)c[nH]1 | -4.456
CC(C)N(Cc1ccccn1)C(=O)CN(C)C(=O)c1cccs1 | 109.7
CN(C)Cc1ccnc(C2CN(Cc3c(F)cccc3F)CCO2)n1 (configuration not stated) | 127

Structure (SMILES) | Percent Effect [%]
COc1ccccc1OCC(=O)NS(=O)(=O)c1ccc(Cl)cc1F | 6.198
Cc1nn(C)c2nc(N3CCCCC3c3ccc(F)cc3)sc12 (configuration not stated) | 106.8
Cc1cccc(C2CCCN(C(=O)CN3CCOC3=O)C2)c1 (configuration not stated) | -2.013
CC(=O)Nc1cc(C(=O)N2CCOCC2c2ccc(C)o2)ccc1F (configuration not stated) | -2.563
c1ccc(-c2noc(CN3CCc4cncnc4C3)n2)nc1 | 12.32
Cc1cnn(CC2CN(CCS(C)(=O)=O)CCO2)c1 (configuration not stated) | -18.36
O=C(CN1CCCC1Cn1cncn1)NC(C1CC1)C1CC1 (configuration not stated) | -5.289
Cc1occc1C(=O)N1C[C@@H]2CCCO[C@@H]2[C@H](NS(C)(=O)=O)C1 | 108.4
CC(C)N1CCCC(N2CCOC3(CCCC3)C2)C1=O (configuration not stated) | -1.206
Cc1cc(NC(=O)CN(c2ccccc2)C(C)C)on1 | -6.846
CC(C)NC(=O)N1CCc2onc(C(=O)NCCN(C)C)c2C1.O=C(O)C(F)(F)F | -1.789
CNC(=O)NC(=O)CN1CCN(CC(F)(F)F)CC1(C)C | -1.445
CCc1nc(C)sc1CN1CC[C@@](O)(C2CCOCC2)[C@H](C)C1 | 107.2
Cc1ccc(CN2CC[C@H]3C[C@H](C(=O)N4CCCO4)O[C@@H]3C2)o1.O=C(O)C(F)(F)F | -11.63
CCN(CC(F)(F)F)C(=O)C1CCCN(Cc2nc(C)c(C)o2)C1 (configuration not stated) | -1.409
Cn1ncc2c1C(COCC1CC1)CN(c1ncc(F)cn1)C2 (configuration not stated) | 102.8
CC(C)n1cc(CN2CCCN(C(=O)C(C)n3cccn3)CC2)cn1 (configuration not stated) | 97.33
CN(C)c1cccc(C2CCCN2CCCN2CCOC2=O)c1 (configuration not stated) | -17.44
O=C(CCc1ccccn1)N1CCCN(C(=O)CC2CCCC2)CC1 | 129.1
Cc1cc(-c2nnc(SCC(=O)O)n2C(C)c2ccccc2)nn1C (configuration not stated) | 4.931
CCNC(=O)NC(=O)CN1CCOC(c2ccccc2Cl)C1 (configuration not stated) | 0.5373
Fc1cccc(CN2CCC3(CCCN3c3ncccn3)CC2)c1.O=C(O)C(F)(F)F | 103.6
CCCc1cc(C(=O)N2CCCC2c2cccnc2)[nH]n1 (configuration not stated) | 15.07
O=C(O)[C@@H]1CN(C(=O)c2ccc(O)cc2)C[C@H]1c1cccc(F)c1 | 133.5
